Hit rate of the full screen: of about 39,000 compounds, about 3,300 (8.5%) were called active. Only a selection was taken, and actives are over-represented in it overall.

The subject of the assay is HepG2. The assay can be described thus: cytotoxicity call (relative viability < 0.9). Particulars: 10 µM.
In the case of `C[C@@H]1CN([C@H](C)CO)C(=O)c2cc(NC(=O)Nc3ccc(C(F)(F)F)cc3)ccc2O[C@H]1CN(C)C(=O)Nc1ccc(F)cc1`, the cytotoxicity call was “inactive”.
Under `C[C@@H]1CCCCO[C@@H](CN(C)C(=O)Nc2ccc(C(F)(F)F)cc2)[C@@H](C)CN([C@H](C)CO)C(=O)c2cc(NC(=O)CCC(F)(F)F)ccc2O1` stands “inactive”; under `C[C@H](CO)N1C[C@H](C)[C@H](CN(C)Cc2ccc3c(c2)OCO3)OCCCC[C@H](C)Oc2ccc(NC(=O)c3ccccc3)cc2C1=O`, “inactive”.
As to `C[C@H](CO)N1C[C@H](C)[C@H](CN(C)Cc2ccc(Cl)c(Cl)c2)Oc2ccc(NS(=O)(=O)c3ccccc3)cc2C1=O`, the cytotoxicity call is “inactive”.
For `C[C@H]1CN([C@@H](C)CO)S(=O)(=O)c2ccc(C#Cc3ccc(F)cc3)cc2O[C@H]1CN(C)C(=O)CN(C)C`, the cytotoxicity call is “inactive”.
Under `C[C@@H]1CN([C@@H](C)CO)C(=O)Cc2cc(NC(=O)Nc3ccc(F)cc3)ccc2O[C@@H]1CN(C)Cc1ccc(C(=O)Nc2ccccc2N)cc1` stands “active”.
Consider `C[C@@H]1CN([C@H](C)CO)C(=O)Cc2cc(NC(=O)CCN3CCOCC3)ccc2O[C@H]1CN(C)S(=O)(=O)c1ccccc1`, for which the cytotoxicity call was “inactive”.
Under `C[C@H](CO)N1C[C@H](C)[C@@H](CN(C)C(=O)Nc2ccccc2)Oc2ccc(NC(=O)Nc3cccc4ccccc34)cc2C1=O` stands “inactive”; under `CN(C)CC#Cc1ccc([C@@H]2[C@H](CO)N3C(=O)CN(C(=O)CN(C)C)C[C@@H]23)cc1`, “inactive”.
As to `NC(=O)CCCCC(N)=O`, the cytotoxicity call was “inactive”.
In the case of `O=C(O)CN1C(=O)c2cccc3cccc(c23)C1=O`, the cytotoxicity call is “inactive”.
The value for `COc1ccc(-c2coc3cc(O)ccc3c2=O)cc1` was “inactive”.
The value for `COc1ccc(S(=O)(=O)Nc2ccc3c(c2)C(=O)N([C@@H](C)CO)C[C@@H](C)[C@@H](CN(C)C(=O)Nc2ccc4c(c2)OCO4)OCCCC[C@H](C)O3)cc1` was “inactive”; that for `C[C@H](CO)N1C[C@H](C)[C@@H](CN(C)Cc2cccc3c2OCCCO3)OCc2cnnn2CCCC1=O` was “inactive”; that for `Cc1noc(C)c1NC(=O)N(C)C[C@H]1OCCCC[C@@H](C)Oc2ccc(NC(=O)CCC(F)(F)F)cc2C(=O)N([C@H](C)CO)C[C@@H]1C` was “inactive”.
The value for `C[C@@H]1CN([C@@H](C)CO)C(=O)c2cc(NC(=O)NC3CCCCC3)ccc2O[C@@H]1CN(C)Cc1ccc(-c2ccccc2)cc1` was “active”.
Take `CC(=O)N1[C@@H]2c3cccc(=O)n3C[C@H]1[C@H](CO)[C@H]2C(=O)N1CCc2ccccc2C1`: the cytotoxicity call is “inactive”.
The value for `C[C@H](CO)N1C[C@H](C)[C@H](CN(C)Cc2ccc(Oc3ccccc3)cc2)Oc2ccc(NC(=O)Cc3cn(C)c4ccccc34)cc2C1=O` was “active”; that for `C[C@@H]1CCCCO[C@@H](CN(C)Cc2ccc(Cl)c(Cl)c2)[C@H](C)CN([C@@H](C)CO)C(=O)c2cc(NS(=O)(=O)c3ccccc3)ccc2O1` was “active”; that for `C[C@@H]1CN([C@@H](C)CO)C(=O)c2cc(NC(=O)C3CCCCC3)ccc2O[C@@H]1CN(C)Cc1ccc(-c2ccccc2)cc1` was “active”.
Consider `CNC(=O)Cn1c(=O)c2c(OC)ccnc2n(C)c1=O`, for which the cytotoxicity call is “inactive”.
Under `C[C@@H]1CCCCO[C@H](CN(C)C(=O)Nc2ccc(C(F)(F)F)cc2)[C@@H](C)CN([C@H](C)CO)C(=O)c2cc(NC(=O)Nc3ccccc3)ccc2O1` stands “inactive”.
In the case of `O=C(NC1CCC1)[C@H]1[C@H](CO)[C@H]2Cn3c(cccc3=O)[C@H]2N1CC1CCOCC1`, the cytotoxicity call is “inactive”.
Under `Cc1ccc(CSc2nnc(CCN)o2)cc1` stands “active”.
Under `C[C@@H]1CN([C@H](C)CO)C(=O)c2cccc(NC(=O)Nc3ccc(C(F)(F)F)cc3)c2O[C@@H]1CN(C)Cc1ccc(C(F)(F)F)cc1` stands “active”; under `NC1(C#Cc2cncc(C(=O)N3CCOCC3)c2)CCCCC1`, “inactive”; under `O=[N+]([O-])c1ccc(NCCNCCO)cc1`, “inactive”.
Under `Cc1nn(C)cc1NC(=O)C[C@H]1CC[C@H]2[C@@H](COc3ccc(NC(=O)C4CCOCC4)cc3C(=O)N2C)O1` stands “inactive”; under `CCOC(=O)c1c(CN2CCN(c3ccccc3C)CC2)n(-c2ccccc2)c2cc(Br)c(O)cc12`, “inactive”; under `COc1ccc(CNC(=O)N(C)C[C@@H]2OCc3ccccc3-c3c(n(C)c4ccccc34)C(=O)N([C@@H](C)CO)C[C@@H]2C)cc1`, “inactive”.
For `C[C@@H]1CCCCO[C@H](CN(C)Cc2ccc(Cl)c(Cl)c2)[C@@H](C)CN([C@@H](C)CO)C(=O)c2cc(NC(=O)Nc3ccc(F)cc3)ccc2O1`, the cytotoxicity call was “active”.
`O=C(O)c1c(Br)c(Br)c(Br)c(Br)c1-c1c2ccc(=O)cc-2oc2cc(O)ccc12`: the cytotoxicity call was “inactive”.
The value for `C[C@H](CO)N1C[C@H](C)[C@H](CN(C)Cc2ccc(C(=O)Nc3ccccc3N)cc2)Oc2ccc(NC(=O)Nc3ccc(C(F)(F)F)cc3)cc2CC1=O` was “active”; that for `C[C@@H]1CN([C@H](C)CO)C(=O)c2cc(NC(=O)CCC(F)(F)F)ccc2O[C@H]1CN(C)Cc1ccc(Oc2ccccc2)cc1` was “inactive”; that for `COc1ccc([C@@H]([C@H](Cc2ccccc2)OC(C)=O)N2C[C@H]3C(=NO[C@@H]3[C@@H](OC(C)=O)c3ccccc3)[C@@H]2Cc2ccccc2)cc1` was “inactive”.
Regarding `Cc1cc(C(=O)Nc2cccc3c2O[C@H](CN(C)S(=O)(=O)c2ccc(Cl)cc2)[C@@H](C)CN([C@@H](C)CO)C3=O)n(C)n1`, the cytotoxicity call is “inactive”.
As to `C[C@H](CO)N1C[C@H](C)[C@@H](CN(C)Cc2ccc(Oc3ccccc3)cc2)Oc2ccc(NC(=O)Cc3cn(C)c4ccccc34)cc2CC1=O`, the cytotoxicity call was “inactive”.

(Values after the antibiotic and cytotoxicity screens of Wong et al. (2023).)
